The nature of assay [1]: growth inhibition of DIPG glioma cells, dose response, cell-based, SU-DIPG-XVII, MIPE5.0, CellTiter-Glo, qHTS (AID 1347060; cut-off not given, nearly all actives have AC50 up to about 26 µM;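 as to AC50: cells exposed to compound for 48 hours before viability readout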). The conditions noted are these: SU-DIPG-XVII viability, CellTiter-Glo ATP luminescence.
Assay [2] in a line: growth inhibition of DIPG glioma cells, dose response, cell-based, JHH-DIPG-1, MIPE4.0, CellTiter-Glo, qHTS (AID 1347062; cut-off not given, nearly all actives have AC50 up to about 27 µM;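 as to AC50: cells exposed to compound for two days before readout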). The conditions noted are these: JHH-DIPG-1 viability, CellTiter-Glo ATP luminescence.
The nature of assay [3]: growth inhibition of DIPG glioma cells, dose response, cell-based, SU-DIPG-IV, MIPE4.0, CellTiter-Glo, qHTS (AID 1347063; cut-off not given, nearly all actives have AC50 up to about 30 µM;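 also: compound exposure lasted 48 hours before the viability readout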). The conditions noted are these: SU-DIPG-IV viability, CellTiter-Glo ATP luminescence. Background: Cellular ATP, detected with luciferase, serves as a proxy for viable cell number.
Assay [4] in a line: growth inhibition of DIPG glioma cells, dose response, cell-based, SU-DIPG-XIII, MIPE5.0, CellTiter-Glo, qHTS (AID 1347064; cut-off not given, nearly all actives have AC50 up to about 23 µM;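 also: cells exposed to compound for 48 hours before the viability read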). The conditions noted are these: SU-DIPG-XIII viability, CellTiter-Glo ATP luminescence.
A short description of assay [5]: modifiers of HSF1 nuclear foci, imaging, Selleck Cancer Library (AID 1347162; in the data active = plate-normalised HSF1 focus index below about 0.46). The settings on record: human cells, at 10 µM; SSMD: measured here: HSF1 foci SSMD mean; cell count: measured here: cell number; plate-normalised HSF1 focus index: stronger effect = lower value.
The nature of assay [6]: viability loss in pontine glioma line – cell-based, SU-DIPG-XXV, MIPE5.0, CellTiter-Glo, qHTS, dose response (AID 1347065; cut-off not given, nearly all actives have AC50 up to about 26 µM;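 also: cells exposed to compound for 48 hours before ATP readout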). The conditions noted are these: CellTiter-Glo ATP luminescence.
Assay [7] can be described thus: SU-DIPG-VI glioma cell viability, MIPE4.0 library, CellTiter-Glo luminescence, qHTS (AID 1347066; cut-off not given, nearly all actives have AC50 up to about 30 µM;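 also: cells exposed to compound for 48 hours before readout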). The settings on record: CellTiter-Glo ATP luminescence.
A short description of assay [8]: JHH-DIPG-1 glioma cell viability, MIPE5.0 library, CellTiter-Glo luminescence, qHTS (AID 1347067; cut-off not given, nearly all actives have AC50 up to about 26 µM;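 also: cells exposed to compound for 48 hours before readout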). The settings on record: JHH-DIPG-1 glioma viability, CellTiter-Glo ATP luminescence.
Assay [9] is described as follows: SU-DIPG-XXV glioma cell viability, MIPE5.0 library, qHTS (AID 1347068; cut-off not given, nearly all actives have IC50 up to about 30 µM;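 as to IC50: cells exposed to compound for 48 hours before viability readout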).
Assay [10] is described as follows: sensitizers of A549 cells to miR-34 induction, primary screen, imaging, A549 dox-inducible miR-34, nuclei and caspase counts (AID 1347080;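 active = compounds whose cell count with miR-34 switched on is under 0.7 times the count with it off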). The settings on record: A549 miR-34 inducible, Hoechst nuclei count, 48 h.
Assay [11] can be described thus: survival rescue of mitochondrial mutant cells in low glucose, primary screen, MELAS cybrids, Rieske KO mouse fibroblasts, CellTiter-Glo (AID 1508586;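 active = mean z-score across replicates of 1.96 or higher in either the MELAS or the Rieske mutant cell line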;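 also: z relative to plate mean and SD of compound and empty wells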).
A short description of assay [12]: ovarian cancer cell viability with rucaparib, profiling panel, oncology-focused library, rucaparib conditional (AID 1508598). The settings on record: patient-derived ovarian cancer cells, CellTiter-Glo viability, 144 h, stronger effect = lower value.
The mark [13] stands for this setting: stronger effect = lower value, cell number ratio, induced over uninduced.
The mark [14] stands for this setting: measured here: relative caspase fold change +Dox/-Dox.
Where [15] appears, read: measured here: total cells with miR-34 induction, stronger effect = lower value.
The mark [16] stands for this setting: measured here: total cells without miR-34 induction.
The mark [17] stands for this setting: MELAS cybrid survival, CellTiter-Glo 48 h, stronger effect = higher value.
Setting [18] is: Rieske KO mouse fibroblast survival, CellTiter-Glo 72 h.

The results in this text go back to PubChem BioAssay.

Where “and” joins values, the source holds several entries; their conditions need not be identical. Identical values can stand only once. Inconclusive results are not listed. Calls of active or inactive are those of the source.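 The calls were made as follows, unless noted: active = normalized viability below 100% at a tested concentration; inactive = the rest.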

Consider `CN(C)CCCN=c1c2ccccc2n(C)c2[nH]c(=O)n(C)c(=O)c12`, for which the AC50 in assay [1] is 29.5 µM (active); in [2] it was 8.33 µM (active); in [3], 14.8 µM (active); in [4], 26.3 µM (active). Also, the SSMD in [5] was -0.045. Further, in assay [5], the cell count was found to be 6580. In [5], the plate-normalised HSF1 focus index is 0.997 (inactive).

Take `O=C(NC1CCNCC1)c1[nH]ncc1NC(=O)c1c(Cl)cccc1Cl`: the half-maximal activity concentration (AC50) in assay [1] was 6.61 µM (active); in assay [2], 0.418 µM (active); in [3], 0.935 µM (active); in assay [6], 7.42 µM (active); in [8], 1.86 µM (active). For the same compound, the outcome in [7] was inactive. Besides, the IC50 in assay [9] is 4.68 µM (active). The values for the fold change in [10] (setting [13]) and in [10] (setting [14]) were 1.06 (inactive) and 0.925, respectively. Besides, the cell count turned out to be 1340 in assay [10] (setting [15]), 1260 in assay [10] (setting [16]) and 7300 in assay [5]. The same compound displayed an SSMD in assay [5] of -4.94. For the same compound, the plate-normalised HSF1 focus index in assay [5] was 0.823 (inactive). Moreover, the z-score was 0.31 (inactive) in [11] (setting [17]) and -1.14 in [11] (setting [18]). Moreover, the viability in [12] (at 0.000305 µM, OCI-C5x cells, with rucaparib 10 µM, 100% = cells with rucaparib alone) is 126% (inactive); in assay [12] (at 0.000305 µM, OCI-C5x cells, without rucaparib), 105% (inactive); in assay [12] (at 0.000305 µM, OCI-P5x cells, with rucaparib 20 µM, 100% = cells with rucaparib alone), 89.7% (active); in assay [12] (at 0.000305 µM, OCI-P5x cells, without rucaparib), 97.4% (active); in assay [12] (at 0.00122 µM, OCI-C5x cells, with rucaparib 10 µM, 100% = cells with rucaparib alone) it was 116% (inactive); in [12] (at 0.00122 µM, OCI-C5x cells, without rucaparib), 113% (inactive). Besides, the viability in assay [12] (at 0.00122 µM, OCI-P5x cells, with rucaparib 20 µM, 100% = cells with rucaparib alone) was 95.9% (active); in assay [12] (at 0.00122 µM, OCI-P5x cells, without rucaparib), 103% (inactive); in [12] (at 0.00488 µM, OCI-C5x cells, with rucaparib 10 µM, 100% = cells with rucaparib alone) it was 118% (inactive); in [12] (at 0.00488 µM, OCI-C5x cells, without rucaparib), 117% (inactive); in [12] (at 0.00488 µM, OCI-P5x cells, with rucaparib 20 µM, 100% = cells with rucaparib alone) it was 103% (inactive); in assay [12] (at 0.00488 µM, OCI-P5x cells, without rucaparib), 105% (inactive). For the same compound, the viability in [12] (at 0.0195 µM, OCI-C5x cells, with rucaparib 10 µM, 100% = cells with rucaparib alone) is 110% (inactive); in [12] (at 0.0195 µM, OCI-C5x cells, without rucaparib), 118% (inactive); in assay [12] (at 0.0195 µM, OCI-P5x cells, with rucaparib 20 µM, 100% = cells with rucaparib alone) it was 96.7% (active); in [12] (at 0.0195 µM, OCI-P5x cells, without rucaparib), 99% (active); in assay [12] (at 0.0781 µM, OCI-C5x cells, with rucaparib 10 µM, 100% = cells with rucaparib alone), 108% (inactive); in [12] (at 0.0781 µM, OCI-C5x cells, without rucaparib), 118% (inactive). For the same compound, the viability in [12] (at 0.0781 µM, OCI-P5x cells, with rucaparib 20 µM, 100% = cells with rucaparib alone) is 93.7% (active); in [12] (at 0.0781 µM, OCI-P5x cells, without rucaparib), 89.4% (active); in [12] (at 0.313 µM, OCI-C5x cells, with rucaparib 10 µM, 100% = cells with rucaparib alone), 86.2% (active); in [12] (at 0.313 µM, OCI-C5x cells, without rucaparib), 99.6% (active); in [12] (at 0.313 µM, OCI-P5x cells, with rucaparib 20 µM, 100% = cells with rucaparib alone) it was 88% (active); in [12] (at 0.313 µM, OCI-P5x cells, without rucaparib) it was 78.2% (active). The viability in assay [12] (at 1.25 µM, OCI-C5x cells, with rucaparib 10 µM, 100% = cells with rucaparib alone) was 10.3% (active); in assay [12] (at 1.25 µM, OCI-C5x cells, without rucaparib), 13.9% (active); in [12] (at 1.25 µM, OCI-P5x cells, with rucaparib 20 µM, 100% = cells with rucaparib alone) it was 20.4% (active); in [12] (at 1.25 µM, OCI-P5x cells, without rucaparib), 15.8% (active); in [12] (at 5 µM, OCI-C5x cells, with rucaparib 10 µM, 100% = cells with rucaparib alone), 13% (active); in assay [12] (at 5 µM, OCI-C5x cells, without rucaparib), 12.2% (active). Further, the viability in [12] (at 5 µM, OCI-P5x cells, with rucaparib 20 µM, 100% = cells with rucaparib alone) is 17.1% (active); in assay [12] (at 5 µM, OCI-P5x cells, without rucaparib), 14% (active).

Regarding `CCCCCCCCCCCC(CC1OC(=O)C1CCCCCC)OC(=O)C(CC(C)C)NC=O` (stereo not drawn), the outcome in assay [1], in assay [2], in [3], in [7], in [8] and in assay [9] was inactive. The fold change in assay [10] (setting [13]) was 0.897 (inactive) and 0.881 (inactive); in assay [10] (setting [14]) it was 2.53 and 0.818. Further, the cell count in assay [10] (setting [15]) is 9250 and 6710; in assay [10] (setting [16]) it was 10300 and 7610. Further, the z-score in assay [11] (setting [17]) was 1.14 (inactive); in [11] (setting [18]) it was -1.74.

For `NCC(=O)Nc1ccc(-n2nc(C(F)(F)F)cc2-c2ccc3c(ccc4ccccc43)c2)cc1`, the concentration at half-maximal activity (AC50) was 23.5 µM (active) in assay [1]; 23.5 µM (active) in [2]; 20.9 µM (active) in assay [3]; 20.9 µM (active) in [7]; 20.9 µM (active) in assay [8]. Besides, the figures for the fold change in [10] (setting [13]) and in assay [10] (setting [14]) were 1.2 (inactive) and 0.441, respectively. Also, the cell count turned out to be 2160 in [10] (setting [15]) and 1800 in assay [10] (setting [16]). Also, the z-score in [11] (setting [17]) was -0.432 (inactive); in assay [11] (setting [18]) it was -0.00325.

For `C[C@H]1[C@H](OC(=O)CCC(=O)O)O[C@@H]2O[C@@]3(C)CC[C@H]4[C@H](C)CC[C@@H]1[C@@]24OO3`, the AC50 is 3.72 µM (active) in [1], 14.8 µM (active) in assay [2], 3.72 µM (active) in [3] and 13.2 µM (active) in assay [6]. Besides, the result in assay [7] was inactive.

The term AC50 denotes the concentration giving half of the maximal activity seen. In general, IC50 refers to the midpoint of a concentration-inhibition curve. As usually defined, the viability is a read-out of living cells in per cent, often relative to untreated cells.
